In the supplement of paper PMC11219838:
Values without a mark were called inactive.

Columns and labels:
Conditions in all cases: 60 µM; 5 days; temperature: 20 °C
[1] = tested on: Meloidogyne hapla J2; experiment: proportion of mobile M. hapla J2 relative to DMSO control (fraction of DMSO control); higher = more viable, less nematicidal, active = 0.7 or less
In short: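 Two biological replicates were run and averaged, each on 96-well plates in which about 25 M. hapla J2 sat in distilled water per well. Compound was pinned in to give 60 µM final and 0.6% v/v DMSO, and the sealed plates were shaken at 200 rpm and 20 °C for 5 days before 2 µL 1 M NaOH was added. Mobility was scored microscopically and divided by the mean from the plate's DMSO-only wells, of which there were eight.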

[2] = tested on: Caenorhabditis elegans dauer (daf-2(e1370)); experiment: proportion of mobile C. elegans dauer larvae relative to DMSO control (fraction of DMSO control); higher = more viable, less nematicidal, active = 0.63 or less; extreme values may be limits of the assay
In short: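 Synchronized C. elegans daf-2(e1370) larvae were held at 25 °C for 48 h on MYOB plates with E. coli OP50 to form dauers, and about 20 dauers were added per 96-well well in liquid NGM. Compound was pinned to 60 µM final (0.6% v/v DMSO), and sealed plates were shaken at 200 rpm for 5 days at 20 °C. The proportion of mobile worms was scored under a dissection microscope relative to DMSO controls and averaged over two biological replicates.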

[3] = tested on: Ditylenchus dipsaci; experiment: proportion of mobile D. dipsaci (mixed stage) relative to DMSO control (fraction of DMSO control); higher = more viable, less nematicidal, active = 0.86 or less; extreme values may be limits of the assay
In short: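 The worms, D. dipsaci raised on pea plants in Gamborg B-5 agar, were recovered through a filter funnel into water. Each well of a 96-well plate then held about 20 of them in distilled water plus pinned compound at 60 µM final (0.6% v/v DMSO), and the sealed plates were shaken at 200 rpm at 20 °C for 5 days. Following addition of 2 µL 1 M NaOH, mobile worms were counted by microscopy, and mobility was expressed against DMSO controls as the average of two biological replicates.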

Row | SMILES | proportion of mobile M. hapla J2 [1] | proportion of mobile C. elegans dauer larvae [2] | proportion of mobile D. dipsaci [3]
1 | O=C(Nc1ccc(-c2noc(COc3ccccc3)n2)cc1)c1ccc(F)cc1 | 1.03 | 1 | 1
2 | CCOc1nc(-c2ccccc2)ccc1-c1noc(-c2cccc(OC)c2)n1 | 0.759 | 1 | 1
3 | c1ccc(-c2noc(COc3cccc4ccccc34)n2)nc1 | 0.936 | 1 | 1
4 | Cc1ccc(-c2nc(-c3ccccc3)no2)cc1 | 1.04 | 1 | 1
5 | O=C(CSc1nnc(-c2ccccc2)o1)Nc1cc(C(F)(F)F)ccc1Cl | 1.04 | 1 | 1
6 | Cc1ccc(NC(=O)CSc2nnc(-c3ccco3)o2)cc1Br | 1.03 | 1 | 1
7 | COc1ccccc1-c1nnc(SCC(=O)Nc2nc(C)cs2)o1 | 0.91 | 1 | 1
8 | COc1ccc(NC(=O)CSc2nnc(-c3ccc(Br)cc3)o2)cc1 | 1.02 | 1 | 1
9 | O=C(CSc1nnc(-c2ccco2)o1)Nc1ccccc1F | 0.933 | 1 | 1
10 | Cc1ccc(-c2nc(-c3ccccc3Cl)no2)c(Cl)c1 | 0.942 | 1 | 1
11 | Cc1cccc(-c2noc(COc3ccc(Cl)cc3C)n2)c1 | 0.925 | 1 | 1
12 | COc1ccc(-c2nnc(SCc3ccc(Cl)cc3Cl)o2)cc1 | 1.04 | 1 | 1
13 | COc1ccc(CCC(=O)Nc2ccc(-c3noc(-c4ccc(F)cc4)n3)cc2)cc1 | 0.746 | 1 | 1
14 | COc1nc2ccc(C)cc2cc1-c1noc(-c2cccnc2)n1 | 0.972 | 1 | 1
15 | CCc1ccc(OCc2nc(-c3ccc(Cl)cc3)no2)cc1 | 1.03 | 1 | 1
16 | Clc1cccc(-c2nc(-c3ccc4c(c3)OCO4)no2)c1 | 0.943 | 1 | 1
17 | FC(F)(F)c1cccc(-c2noc(-c3cccnc3)n2)c1 | 0.813 | 1 | 0.914
18 | O=C(CSc1nnc(-c2ccc(Br)cc2)o1)Nc1nccs1 | 1.01 | 1 | 1
19 | CC(Sc1nnc(-c2cccnc2)o1)C(=O)c1ccccc1 (stereo unspecified) | 1.03 | 1 | 1
20 | Ic1cccc(-c2nc(-c3cccnc3)no2)c1 | 1.04 | 1 | 1
21 | Cc1ccccc1CSc1nnc(-c2ccco2)n1C | 1.03 | 1 | 0.75 (active)
22 | CC(C)CCC(=O)Nc1ccccc1-c1nc(-c2ccncc2)no1 | 0.977 | 1 | 1
23 | Cc1cccc(-c2noc(COc3ccccc3Cl)n2)c1 | 0.894 | 1 | 1
24 | COc1cccc(-c2noc(CSc3ccc(Cl)cc3)n2)c1 | 1.03 | 1 | 1

Row | SMILES | proportion of mobile M. hapla J2 [1] | proportion of mobile C. elegans dauer larvae [2] | proportion of mobile D. dipsaci [3]
25 | Cc1ccc(-c2noc(-c3ccc(Cl)cc3)n2)cc1 | 1.03 | 1 | 1
26 | COc1ccc(OCc2nc(-c3cccc(Br)c3)no2)cc1 | 1 | 1 | 1
27 | CN(C(=O)CSc1nnc(-c2ccccc2)o1)c1ccccc1 | 1.02 | 1 | 1
28 | O=C(CSc1nnc(-c2cccnc2)o1)c1ccc(Br)cc1 | 1.04 | 1 | 1
29 | COc1cccc(NC(=O)c2ccccc2-c2nc(-c3ccccc3Cl)no2)c1 | 0.918 | 1 | 1
30 | COc1ccc(-c2nnc(SCC(=O)c3ccccc3)o2)cc1 | 0.767 | 1 | 1
31 | Cc1cccc(-c2nnc(SCC(=O)Nc3ccccc3C(C)C)o2)c1 | 0.892 | 1 | 1
32 | c1ccc2c(-c3nc(-c4ccncc4)no3)cccc2c1 | 0.917 | 1 | 1
33 | Cc1ccc(SCc2nc(-c3cccc(C)c3)no2)cc1 | 1.01 | 1 | 1
34 | CC(Sc1nnc(-c2ccc(C(C)(C)C)cc2)o1)C(=O)Nc1nccs1 (stereo unspecified) | 0.845 | 1 | 1
35 | N#Cc1ccccc1CSc1nnc(-c2ccccc2)o1 | 0.841 | 1 | 1
36 | O=C(Nc1ccccc1-c1nc(-c2cccnc2)no1)c1cc2ccccc2o1 | 0.919 | 1 | 0.9
37 | COc1ccc(-c2nnc(SCC(=O)Nc3ccccc3F)o2)cc1 | 1.04 | 1 | 1
38 | Clc1ccc(OCc2nc(-c3ccc4c(c3)OCO4)no2)cc1 | 0.932 | 1 | 1
39 | Cc1ccccc1-c1nc(-c2ccc3c(c2)OCO3)no1 | 0.848 | 1 | 0.933
40 | Cc1nnc(CSc2nnc(-c3ccc(Cl)cc3)o2)o1 | 0.926 | 1 | 1
41 | COc1ccccc1-c1nnc(SCc2ccccc2C#N)o1 | 0.94 | 1 | 1
42 | COc1cccc(-c2noc(-c3c(F)cccc3F)n2)c1 | 0.953 | 1 | 1
43 | CC(C)c1ccc(OCc2nc(-c3ccncc3)no2)c(Br)c1 | 0.82 | 1 | 1
44 | COc1ccc(-c2noc(-c3ccc(C)c(C)c3)n2)cc1 | 0.807 | 1 | 1
45 | COC(=O)CSc1nnc(-c2ccc(C(C)(C)C)cc2)o1 | 0.976 | 1 | 1
46 | COc1nc(-c2ccc(Cl)cc2)ccc1-c1noc(C)n1 | 1.03 | 1 | 1
47 | O=C(CSc1nnc(-c2ccc(Cl)cc2Cl)o1)Nc1ccccn1 | 0.838 | 1 | 1
